Test in all cases: NCI-60 one-dose screen, 48 h (100 = growth as untreated, 0 = no growth, -100 = all killed)
One experiment concerns HCT-15 colon. The following applies: 10 µM unless noted.
In another experiment the test system is HT29 colon. The following applies: 10 µM unless noted.
In another experiment the test system is SNB-75 CNS. The following applies: 10 µM unless noted.
For the next experiment, the system named is SNB-19 CNS. The following applies: 10 µM unless noted.
The test system of a further experiment is U251 CNS. To be noted: 10 µM unless noted.
The next experiment concerns PC-3 prostate. To be noted: 10 µM unless noted.
In another experiment the test system is SK-MEL-5 melanoma. To be noted: 10 µM unless noted.
Another experiment deals with UACC-62 melanoma. To be noted: 10 µM unless noted.
In the next experiment the test system is LOX IMVI melanoma. The following applies: 10 µM unless noted.
A further experiment deals with SK-MEL-2 melanoma. The following applies: 10 µM unless noted.
For another experiment, the system named is EKVX NSCLC. To be noted: 10 µM unless noted.
A further experiment has as its system SN12C renal. To be noted: 10 µM unless noted.
Another experiment has as its system UO-31 renal. The following applies: 10 µM unless noted.
A further experiment has as its system TK-10 renal. To be noted: 10 µM unless noted.
In a further experiment the test system is ACHN renal. The following applies: 10 µM unless noted.
The next experiment relates to CAKI-1 renal. To be noted: 10 µM unless noted.
For another experiment, the system named is HL-60(TB) leukemia. The following applies: 10 µM unless noted.
Another experiment deals with CCRF-CEM leukemia. The following applies: 10 µM unless noted.
The next experiment relates to A498 renal. The following applies: 10 µM.
For the next experiment, the system named is SK-MEL-28 melanoma. To be noted: 10 µM unless noted.

About 83,000 compounds went through this panel and 20% of them were active in at least one assay; those are over-represented in the sample as a whole.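 Assay: single dose, 48 h. Readout: percent growth (0 = no net growth; negative = cell death). Active: <10.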 A number with no mark means an inactive call. Active and inactive are the calls of the source.

With `CNC(=O)Oc1ccc2c(c1)OCO2`, the growth in the experiment with HCT-15 colon was 101%; in the experiment with HT29 colon it was 104%; in the experiment with SNB-75 CNS it was 98.6%; in the experiment with SNB-19 CNS, 98.9%; in the experiment on U251 CNS it was 99%; in the experiment with PC-3 prostate, 102%. In addition, the growth in the experiment with SK-MEL-5 melanoma was 101%; with UACC-62 melanoma, 99.4%; in the experiment with LOX IMVI melanoma it was 103%; with SK-MEL-2 melanoma it was 98.2%; in the experiment on EKVX NSCLC, 97.9%; in the experiment on SN12C renal, 99.7%. In addition, the growth in the experiment with UO-31 renal was 98.1%; in the experiment with TK-10 renal, 101%; in the experiment on ACHN renal, 99.3%; in the experiment on CAKI-1 renal, 100%; in the experiment with HL-60(TB) leukemia, 94.3%; in the experiment with CCRF-CEM leukemia, 111%.
With `CC(=O)OC1CCC2(C)C(CCC3C2CC(=O)C2(C)C3CC(Sc3ccc(N(CCCl)CCCl)cc3)C2C(C)=O)C1` (centres undefined), the growth in the experiment with HCT-15 colon was 50.5%; in the experiment with HT29 colon, 11.9%; in the experiment on SNB-75 CNS, 111%; in the experiment with SNB-19 CNS it was 82.7%; with U251 CNS it was 68.1%; in the experiment on PC-3 prostate, 85.5%. In addition, the growth in the experiment with SK-MEL-5 melanoma is 93%; in the experiment with UACC-62 melanoma, 67.9%; in the experiment with LOX IMVI melanoma it was 55.1%; in the experiment with SK-MEL-2 melanoma, 93.3%; in the experiment on EKVX NSCLC, 115%; with SN12C renal, 87.3%. Besides, the growth with UO-31 renal was 77.6%; in the experiment on TK-10 renal, 92.6%; in the experiment on ACHN renal, 72.3%; with CAKI-1 renal it was 68%; in the experiment on A498 renal, 103%; in the experiment with HL-60(TB) leukemia, 79.3%. Also, in the experiment with CCRF-CEM leukemia, the growth was 63.1%.
Turning to `CC1(C)[C@H](O)[C@H](F)C[C@@]2(C)Oc3ccc(C(=O)Nc4ccc5c(c4)NC(=O)C54CCN(CCCCC#N)CC4)cc3C[C@H]12`, the growth in the experiment on HCT-15 colon was 45.7%; in the experiment on HT29 colon, 16%; with SNB-75 CNS, 46.8%; in the experiment with SNB-19 CNS, 32.2%; with U251 CNS, 10.6%; with PC-3 prostate, 24.4%. Moreover, the growth with SK-MEL-5 melanoma was -60.7% (active); with UACC-62 melanoma, -24.4% (active); in the experiment on LOX IMVI melanoma, 7.04% (active); in the experiment on SK-MEL-2 melanoma it was 28.8%; with EKVX NSCLC, 82.1%; in the experiment with SN12C renal, 69.9%. The growth was 31.5% with UO-31 renal; 59.1% in the experiment on TK-10 renal; 43.1% in the experiment with ACHN renal; 56.5% in the experiment with CAKI-1 renal; 13.8% in the experiment on CCRF-CEM leukemia.
With `COc1cc2ncnc(Nc3ccc(F)c(Cl)c3)c2cc1OCC(=O)N1CCN(C)CC1`, the growth in the experiment with HCT-15 colon was 93.4%; in the experiment on HT29 colon it was 90.6%; in the experiment with SNB-75 CNS, 92.2%; in the experiment on SNB-19 CNS, 79.6%; in the experiment on U251 CNS, 101%; with PC-3 prostate it was 86%. Moreover, the growth in the experiment on SK-MEL-5 melanoma is 97.5%; with UACC-62 melanoma, 98.1%; in the experiment on LOX IMVI melanoma it was 91.5%; in the experiment on SK-MEL-2 melanoma, 94.4%; with EKVX NSCLC it was 61.8%; in the experiment with SN12C renal, 76.9%. The growth was 55.9% with UO-31 renal; 23.4% in the experiment on TK-10 renal; 37.8% with ACHN renal; 44.1% in the experiment with CAKI-1 renal; 69.9% in the experiment on A498 renal; 87% in the experiment on CCRF-CEM leukemia.
With `Oc1c(O)c(Cl)c(Cl)c(Cl)c1Cl`, the growth with HCT-15 colon was 26.3%; in the experiment with HT29 colon, 62.7%; in the experiment with SNB-75 CNS, 36.7%; in the experiment with SNB-19 CNS it was 29.7%; in the experiment with U251 CNS it was 38.9%; in the experiment on PC-3 prostate, 34.5%. Also, the growth with SK-MEL-5 melanoma was 22.5%; in the experiment with UACC-62 melanoma, 3.58% (active); in the experiment with LOX IMVI melanoma, 24.4%; in the experiment with SK-MEL-28 melanoma it was 51.4%; in the experiment with EKVX NSCLC, 36.6%; with SN12C renal, 31.6%. For the same molecule, the growth is 3.66% (active) in the experiment with UO-31 renal; 73.4% in the experiment with TK-10 renal; 81.7% in the experiment with CAKI-1 renal; 63.7% with A498 renal; 24.9% in the experiment with HL-60(TB) leukemia; 35.3% with CCRF-CEM leukemia.
Turning to `CC(C)(C)N1CC1C#N` (centres undefined), the growth in the experiment on HCT-15 colon was 99.6%; in the experiment on HT29 colon, 105%; in the experiment on SNB-75 CNS, 98.3%; in the experiment with SNB-19 CNS it was 97.2%; in the experiment with U251 CNS, 100%; in the experiment with PC-3 prostate, 103%. For the same molecule, the growth is 105% in the experiment with SK-MEL-5 melanoma; 104% in the experiment on UACC-62 melanoma; 101% with LOX IMVI melanoma; 110% in the experiment with SK-MEL-28 melanoma; 103% in the experiment on SN12C renal; 92.1% with UO-31 renal. For the same molecule, the growth was 98% in the experiment with TK-10 renal; 101% in the experiment on ACHN renal; 92.6% in the experiment with CAKI-1 renal; 105% in the experiment with A498 renal; 98.3% with HL-60(TB) leukemia; 101% in the experiment with CCRF-CEM leukemia.
Regarding `O=C(Nc1ccc(Cl)cc1)Nc1nccs1`, the growth in the experiment with HCT-15 colon was 33%; in the experiment with HT29 colon, 10.7%; with SNB-75 CNS, 1.2% (active); with SNB-19 CNS it was 64.9%; with U251 CNS, 22.3%; with PC-3 prostate, 13.3%. The growth was 31.2% with SK-MEL-5 melanoma; 50.3% with UACC-62 melanoma; 46.3% in the experiment with LOX IMVI melanoma; 50.5% in the experiment on SK-MEL-28 melanoma; 50.4% in the experiment with SN12C renal; 40.3% in the experiment on UO-31 renal. The growth was 54.4% in the experiment on ACHN renal; 22.6% in the experiment with CAKI-1 renal; 8.26% (active) in the experiment on A498 renal; -18.6% (active) with HL-60(TB) leukemia; 6.31% (active) with CCRF-CEM leukemia.
For `c1cc2c(c3c1CCNC3)OCO2`, the growth in the experiment with HCT-15 colon was 102%; with HT29 colon, 91.8%; in the experiment on SNB-75 CNS it was 86.8%; in the experiment with SNB-19 CNS, 106%; in the experiment on U251 CNS, 92.6%; with PC-3 prostate, 102%. The growth is 101% with SK-MEL-5 melanoma; 100% in the experiment on UACC-62 melanoma; 95.7% with LOX IMVI melanoma; 101% with SK-MEL-2 melanoma; 95.6% in the experiment on EKVX NSCLC; 100% with SN12C renal. For the same molecule, the growth with UO-31 renal is 90.2%; with TK-10 renal, 101%; in the experiment on ACHN renal it was 111%; in the experiment on CAKI-1 renal, 91.1%; in the experiment on A498 renal, 118%; in the experiment with HL-60(TB) leukemia, 101%. In addition, the growth in the experiment on CCRF-CEM leukemia is 124%.

(Values after PubChem BioAssay (NCI).)
